# Screens: PubChem BioAssay, The Scripps Research Institute Molecular Screening Center
# GALR2 blocker: GALR2 antagonists in receptor-expressing cells, primary screen; antagonist mode; inhibition, % at 4 µM; 140,000 tested, 0.39% active;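 also: cells stimulated with galanin 1-16 at roughly its EC80; 0% = agonist challenge control and 100% = basal control without agonist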
# Target sequence (O43603 whole entry, looked up): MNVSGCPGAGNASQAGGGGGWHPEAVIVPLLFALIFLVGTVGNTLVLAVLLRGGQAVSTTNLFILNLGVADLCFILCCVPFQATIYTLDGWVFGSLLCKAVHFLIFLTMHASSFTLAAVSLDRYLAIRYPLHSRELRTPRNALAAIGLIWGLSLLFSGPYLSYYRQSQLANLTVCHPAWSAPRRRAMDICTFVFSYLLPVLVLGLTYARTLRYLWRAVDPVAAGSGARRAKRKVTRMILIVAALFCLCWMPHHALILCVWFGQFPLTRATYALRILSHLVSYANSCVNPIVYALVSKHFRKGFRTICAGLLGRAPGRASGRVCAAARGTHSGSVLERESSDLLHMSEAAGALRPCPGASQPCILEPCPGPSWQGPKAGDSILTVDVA
# GALR2 agonist: GALR2 receptor agonists, primary screen, cell-based; 140,000 tested, 0.48% active; AID 803, 2007; GALR2-expressing cells, agonist activation read-out; Galanin receptor type 2 (Homo sapiens), O43603; activation, % (concentration not given with the values); in the data active = activation above about 5%, passing the limit was not always enough;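 also: 0% = vehicle buffer wells and 100% = reference agonist at full effect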
# S1P2 antag: human S1P2 receptor antagonists, primary screen, cell-based | Sphingosine 1-phosphate receptor 2 (Homo sapiens), O95136 | 97,000 tested, 0.21% active | cell-based S1P2 antagonist assay, inhibition at 5 uM | inhibition, % at 5 µM; in the data active = inhibition above about 45%;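 also: CRE beta-lactamase reporter cells expressing human S1P2 stimulated with S1P; 0% = agonist at EC80 alone and 100% = agonist plus reference antagonist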
# S1P2 ag: S1P2 receptor agonists, primary screen, cell-based; S1P2-expressing cell line, agonist reporter read-out; AID 729, 2007; Sphingosine 1-phosphate receptor 2 (Homo sapiens), O95136; activation, % at 4.5 µM; 97,000 tested, 0.46% active; in the data active = activation above about 16%;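 also: 0% = vehicle low control and 100% = maximal reference agonist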
# GALR2 blk conf: GALR2 antagonists, retest of hits, confirmation, cell-based | shares compounds with GALR2 blocker | GALR2-expressing cells, antagonist mode, inhibition | inhibition, % at 4 µM | 480 tested, 60% active | AID 866, 2007;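 also: cells stimulated with galanin at about its EC80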
# BLA inhib ctr: inhibitors of NFAT-driven beta-lactamase reporter, confirmation, counter-screen for GALR2 antagonist project, CHO NFAT-bla cells, FRET readout; shares compounds with GALR2 blocker; thapsigargin-stimulated; inhibition, % at 4.2 µM; 480 tested, 36% active; AID 867, 2007;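 active = inhibition above the mean inhibition across tested compounds plus 3 SD, cut at about 27% in these data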;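 also: 0% = 500 nM thapsigargin stimulated wells and 100% = unstimulated BSA only wells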
# * hit, by the source's call; . = no result given. In the library only some 1.2% were active in any assay of this set; here they are far more common. Rule as the data show it, unless noted: active = inhibition above about 27%; inactive = the rest.
SMILES,GALR2 blocker,GALR2 agonist,S1P2 antag,S1P2 ag,GALR2 blk conf,BLA inhib ctr
CC(C)c1nc2sc3c(NCc4ccccc4)ncnc3c2c2c1COC(C)(C)C2,-8.5,1.2,-47.6,-6.1,.,.
CCn1c(SCC(=O)Nc2ccccc2)nc2c1c(=O)n(C)c(=O)n2C,10.4,-0.4,-21.4,-2.8,.,.
O=C(Oc1ccccc1/C=C\C(=O)c1cc2ccccc2o1)c1ccccc1,27.4*,-0.6,.,.,25.6,14.0
COc1ccc(C(=O)NCC(=O)NCC(=O)OCC(=O)C(C)(C)C)cc1,-3.5,-0.5,.,.,.,.
CCCCOc1ccc(Br)cc1CSC(=N)N,36.3*,-0.2,.,.,36.7*,65.6*
CC1=CC(C)(C)N(C(=O)CSc2nnc(C)s2)c2ccc(C)cc21,1.9,-0.7,-9.7,-1.6,.,.
Cc1cc(C)n(-c2nc(Nc3ccccc3C)nc(-n3nc(C)cc3C)n2)n1,11.9,1.1,36.6,-8.9,.,.
CCCCCOc1ccc(CSC(=N)N)cc1[N+](=O)[O-],-15.9,1.9,13.9,2.1,.,.
CC(=O)N1CCc2cc(S(=O)(=O)NC(Cc3ccccc3)C(=O)Nc3cc(C)ccn3)ccc21 (stereo unspecified),28.6*,-2.1,-2.5,-7.0,3.1,3.0
COc1ccc(NC(=O)c2cccc(F)c2)cc1Cl,6.9,-1.4,4.8,-3.2,.,.
COc1ccc(CCNc2ncnc3c2oc2ccccc23)cc1OC,27.5*,-0.6,67.2*,-5.0,38.1*,-0.8
COc1ccc(/C=N/NC(=O)c2sccc2OCc2ccc(F)cc2)cc1OC,-8.5,0.7,-17.5,-2.0,.,.
CSc1cc(-c2ccccc2)n(Cc2c(Cl)cccc2Cl)c(=O)c1C#N,-5.7,-0.4,0.2,-3.5,.,.
Cc1ccc(/C(N)=N/OC(=O)c2ccco2)cc1,10.7,-2.7,-12.1,-5.7,.,.
OCCCc1nc2n(n1)C(c1ccccc1Cl)C=C(c1cccs1)N2 (stereo unspecified),28.0*,1.0,23.6,-12.9,17.3,22.8
Cc1cc(C)n(-c2nc(NCC3CCCO3)c3c4c(sc3n2)COC(C)(C)C4)n1 (stereo unspecified),-2.5,0.2,-41.1,-3.0,.,.
Cc1ccc(NC(=O)C2C(=O)N(C)c3ccccc32)cc1 (stereo unspecified),-10.7,0.1,.,.,.,.
O=C1CC(N(CCc2ccccc2)C(=S)Nc2cc(Cl)ccc2Cl)C(=O)N1c1c(Cl)cccc1Cl (stereo unspecified),6.7,-0.7,7.7,-7.2,.,.
CNC(=O)NC(=O)C(C)OC(=O)CCCSc1nc2ccccc2s1 (stereo unspecified),10.4,-1.1,.,.,.,.
O=C(OCn1ncc(Cl)c(Cl)c1=O)c1cccc(C(F)(F)F)c1,46.4*,-1.3,29.8,0.8,65.7*,42.7*
Cc1cccc(CSc2cccc3cccnc23)c1,29.2*,-1.4,29.2,-5.2,24.3,19.3
Cn1c(=O)c2c(nc(SCC(=O)Nc3ccccc3)n2C)n(C)c1=O,27.9*,-0.3,.,.,8.5,1.4
CC1(CC(=O)N/N=C/c2ccc(-c3cccc(C(F)(F)F)c3)o2)OCCO1,-8.5,-1.2,.,.,.,.
Cc1cccc(S(=O)(=O)C(C#N)c2nc3ccccc3nc2N2CC(C)OC(C)C2)c1 (stereo unspecified),28.4*,-0.1,17.2,-5.6,1.9,-1.0
Cc1ccc(N(NC(=O)C(O)(c2ccccc2)c2ccccc2)C(=O)CCl)cc1,48.0*,-2.4,.,.,37.3*,55.6*
O=C1C=CC(=O)N1CCCCCCN1C(=O)C=CC1=O,86.2*,-3.0,.,.,78.1*,95.3*
CCC1(C(=O)OC)NC(c2ccco2)C2C(=O)N(c3ccc(C)cc3)C(=O)C21 (stereo unspecified),29.7*,-2.7,0.2,-4.6,7.4,1.8
O=C(CSc1nnc(-c2ccc(O)cc2)n1-c1ccccc1)CC(=O)Nc1ccccc1,1.2,-1.5,.,.,.,.
C=C1C(=O)[C@@]23[C@H](O)C[C@@H]4C(C)(C)CC[C@H](O)[C@@]4(C)[C@@H]2CC[C@@H]1[C@H]3O,38.0*,-0.2,.,.,38.2*,58.0*
Nn1cnnc1N/N=C/c1cc(Br)cc(Br)c1O,31.2*,-3.8,-9.9,-0.6,7.8,0.5
